Assay outcomes (PubChem BioAssay)
Compounds with a hit are over-represented: about 4.6% of the library has one in this group of screens.
Vaccinia Venus = inhibitors of vaccinia virus (Venus reporter); Vaccinia virus Venus reporter expression, fluorescence; Potency, µM (series often up to 36.5 µM), without a hit: top-dose activity change, negative = inhibition, hits mostly inhibitors; actives 0.46% (n = 330,000); calls by dose curve; tested in A549 cells; also: nearly all actives have a fitted effect of over 30% in size
VACV mCherry inh = inhibitors of vaccinia virus infection (mCherry reporter signal); AID 720579; Potency, µM (doses to about 36.5 µM), for the others: at the top dose activity change, negative = inhibition, usual class: inhibitors; actives 0.63% (n = 310,000); Vaccinia virus mCherry reporter infection, fluorescence; calls by dose curve; tested in A549 cells; also: nearly all actives have a fitted effect of over 35% in size
LASV entry inh = blocks Lassa virus binding to or entry into cells | Potency, µM (doses to about 37.9 µM), for the others: at the top dose activity change, negative = inhibition, usual class: inhibitors | Lassa virus pseudotype entry inhibition, cell reporter | actives 1.2% (n = 300,000); calls by dose curve; tested in HEK293 cells; also: nearly all actives have a fitted effect of over 50% in size
Marburg entry inh = blocks Marburg virus binding to or entry into cells. Marburg virus pseudotyped entry inhibition, cell reporter. Potency, µM (series often up to 37.8 µM), inactives show at the top dose activity change, negative = inhibition, actives largely listed as inhibitors. actives 1.8% (n = 300,000). AID 540276; calls by dose curve; tested in HEK293 cells
HCV inh = blocks hepatitis C virus. Huh7.5.1 HCVcc-Cre infection, luciferase reporter, 44 h. Potency, µM (highest dose often 41.8 µM), for the others: at the highest dose activity change, negative = inhibition, most hits filed as inhibitors. actives 3.4% (n = 340,000). AID 651820; active = well fitted inhibition curve with a large enough effect; inconclusive = small, poorly fitted or top-dose-only effect, or another doubt; inactive = no such curve, though single readings can be large or run the other way
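Reporter virus HCVcc-Cre (~0.5 moi) infects cells exposed to compound; seeding density 1,000 cells/well with 4 h settling beforehand. Luminescence, 15 sec read, taken 44 h post-infection following a 15 min RT substrate incubation.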
* = called active by the depositor; i = inactive; ? = inconclusive; · = no result given; ! = not active in a repeat; [ ] = remark or other dose. % is scaled to controls: 0 for no effect and ±100 for the full control effect; potency is read from the fitted curve at half-maximal effect.

SMILES | Vaccinia Venus | VACV mCherry inh | LASV entry inh | Marburg entry inh | HCV inh
O=C(Nc1ccccc1C(=O)N/N=C/c1ccc(F)cc1)c1ccccc1Br | -8% | -9% | 55%[14.3 µM] | 1% | ·
COc1ccccc1N(CC(=O)N/N=C/c1c(O)ccc2ccccc12)S(C)(=O)=O | ? | 11µM* | 9.2µM* | ? | ?
Cc1ccc(-c2nnc3sc(-c4ccncc4)nn23)cc1 | -8% | -11% | 15% | 5.8µM* | 0%
CCOc1ccc2nc(C)cc(Nc3cccc([N+](=O)[O-])c3)c2c1 | ? | 11µM* | ? | ? | ?
COc1ccc(C(=O)NCCn2cc(SCc3ccc(C(F)(F)F)cc3)c3ccccc32)cc1OC | ? | ? | -12%[46.1 µM] | ? | ·
CC(C)[C@H]1COCCS(=O)(=O)N1Cc1cccc([N+](=O)[O-])c1 | 28µM* | ? | · | · | ·
CCOC(=O)c1c(NC(=O)C2CCCN(S(=O)(=O)c3ccccc3)C2)sc2c1CCCC2 (configuration not stated) | -14% | -15% | ? | ? | 5.6µM*
C[n+]1c(-c2ccccc2)cc(CCCCc2cc(-c3ccccc3)[n+](C)c(-c3ccccc3)c2)cc1-c1ccccc1 | 3% | 1% | -19% | ? | ?
CCOC(=O)c1c(C(=O)OCC)c2c3ccccc3cc(C)n2c1C(=O)OC | · | · | · | 1%[14.2 µM] | ·
O=c1c(Br)c(Br)cnn1-c1ccccc1 | ? | ? | ? | ? | 8.9µM*
COc1cc(OCc2ccccc2)c(OC)c(OCc2ccccc2)c1 | -5% | ? | 0%[46.1 µM] | ? | 10µM*
Cc1c(O)ccc2c1OC(C)(C)CC2 | -11% | -21% | · | · | ·
Cc1nc(N2C(=O)c3oc4ccccc4c(=O)c3C2c2cccc(OCCC(C)C)c2)sc1C (configuration not stated) | -7% | -11% | 30%[46.1 µM] | 8%[46.1 µM] | ·
CCN1CCN(C(=O)C2CCN(c3nnc(C)c4c(C)n(-c5ccc(C)cc5)nc34)CC2)CC1 | · | · | · | · | 8.9µM*
COc1ccc(OC)c(CN2CCCC(c3nc(C)ncc3-c3ccc(F)cc3)C2)c1 (configuration not stated) | -8% | -11% | · | · | ·
COc1cc(/C=C/C(=O)c2ccc(O)cc2)ccc1OCC#N | 13µM* | 13µM* | 1.6µM* | ? | ?
COc1cc2nc(CC(O)c3nc4cc(OC)c(OC)cc4[nH]3)[nH]c2cc1OC (configuration not stated) | -22% | -3% | · | · | ·
CCN1CCN(CC(=O)n2c3c(c4ccccc42)CC(C)CC3)CC1 (configuration not stated) | -17% | · | -26% | ? | 3.2µM*
CCN(CC)c1ccc(-c2nc3cnccn3c2NC2CCCC2)cc1 | · | · | 0% | ? | 32µM*
COc1cc(-c2nc(-c3cccc(Cl)c3)c(-c3ccccc3)[nH]2)cc(OC)c1OC | -14% | -25% | ? | ? | ·
COc1cc(OC)c2nc(-c3cc4c(c(OC)c3)OCCN(Cc3cn(C)nc3C)C4)cc(C)c2c1 | -4% | -16% | · | · | ·
O=C(Nc1ccc(Cl)cc1F)c1oc(=O)c2ccccc2c1-c1ccccc1 | 7% | 3% | 0%[46.1 µM] | -10%[46.1 µM] | ·
CC(=O)Nc1ccc(NC(=O)COC(=O)c2c3c(nc4ccccc24)CCN(Cc2ccccc2)C3)cc1 | -29% | ? | ? | ? | 13µM*
C1=Cc2ccccc2/C1=C\c1ccc2c(c1)OCO2 | -14% | -15% | · | · | ·
COC(=O)c1ccccc1NC(=O)c1cnn2c1NC(=C1CC1)C=C2C(F)F | -17% | -1% | · | · | ·
SMILES | Vaccinia Venus | VACV mCherry inh | LASV entry inh | Marburg entry inh | HCV inh
CCOC(=O)Cc1ccc(NC(=O)N2CC(C)Oc3ccc(Cl)cc32)cc1 (configuration not stated) | -3% | -1% | 1%[46.1 µM] | · | ·
C=C1C(=O)[C@]23C[C@H]1CC[C@H]2[C@]1(C)[C@@H](OC(C)=O)CC[C@@](C)(C(=O)O)[C@H]1C[C@@H]3O | ? | 5µM* | · | · | ·
Cc1cc(O)c(C(C)C)cc1NC(=O)Nc1ccc([N+](=O)[O-])cc1 | -17% | ? | ? | ? | ?
CC(Nc1ccc2c(c1)OCCO2)C(=O)N1c2ccccc2CC1C (configuration not stated) | -14% | -20% | 8.9µM* | -2%[46.1 µM] | -9%
S=C(NCCCN1CCOCC1)NCCCN1CCOCC1 | -7% | -7% | -14% | -15% | -9%
CCN(CC)S(=O)(=O)c1ccc(-c2nnc(SCc3nnc(-c4ccccc4)o3)o2)cc1 | 0.035µM* | ? | ? | ? | -4%
CCOC(=O)c1sc(NC(=O)c2cccc(S(=O)(=O)N3CCc4ccccc43)c2)c(C#N)c1C | · | · | · | · | 10µM*
COc1ccc(C(=O)Nc2cccc(/C=C/c3nc4ccccc4c(=O)[nH]3)c2)cc1 | · | · | · | · | 1.3µM*
CCNc1nc(N)nc(-c2cc(Cl)ccc2O)n1 | 10µM* | 10µM* | ? | ? | ?
CN1CCN(c2ccc([N+](=O)[O-])c(-n3nc(-c4ccccc4)c4ccccc4c3=O)c2)CC1 | ? | ? | ? | ? | 4.5µM*
Cc1ccc2c(c1)nnn2C1CCN(S(=O)(=O)c2ccc(C(=O)N(C)C3CCCCC3)cc2)CC1 | · | · | ? | ? | 13µM*
Cc1cccc(NC(=O)CCC(=O)N/N=C/c2ccc(O)cc2O)c1 | -9% | 6.3µM* | ? | ? | ?
CCc1ccccc1NC(=O)CCc1c(C)nc2cc(-c3ccccc3)nn2c1C | 0% | -20% | 8%[46.1 µM] | 2%[46.1 µM] | ·
CC(C)(C)NCC(O)CON=C1c2ccccc2-c2ccccc21 (configuration not stated) | ? | ? | · | 10µM* | 25µM*
CN1CCN(C(=O)CCCN2C(=O)/C(=C/c3ccccc3)SC2=S)CC1 | -1% | ? | ? | ? | -10%
COC(=O)c1ccc(CN2CCC3(CCC(CNC(=O)c4ccccc4)O3)CC2)cc1 (configuration not stated) | 2% | -12% | · | · | ·
CCn1c(O)c(C=Nc2ccc(S(N)(=O)=O)cc2)c(=O)[nH]c1=S | 84% | 58% | -6% | 1% | 20%
Cc1ccc(Cn2nnc3c(=O)[nH]c(C4CCN(S(=O)(=O)c5cc(C)ccc5C)CC4)nc32)cc1 | ? | -13%[1.46 µM] | 14µM* | ? | ?
CN(C)c1ccc(CNC(=O)c2cnc3sc(N4CCOCC4)nn3c2=O)cc1 | -6% | -5% | ? | · | ·
CCOc1ccccc1CN1CCc2nc(N3CCN(C)CC3)ncc2C1 | -5% | -10% | -7%[46.1 µM] | · | ·
COc1ccccc1N1CCN(C(=O)c2ccc3c(c2)CCN3S(=O)(=O)c2ccccc2)CC1 | -10% | -22% | -27%[46.1 µM] | ? | 13µM*
COc1ccc(C2c3c4c(n(C)c3CCN2C)CCN(C)C4c2ccc(OC)cc2)cc1 (configuration not stated) | · | · | ? | ? | 13µM*
COc1ccc(/C=N/Nc2ncnc(Cl)c2N)cc1OC | -7% | i | 6% | 0% | 26%
O=CC(=O)c1ccc(Cl)cc1 | -8% | -14% | · | · | ·
CCCCN(CCCC)c1ccc(/C=C/c2ccnc3ccccc23)cc1 | 32% | i | · | · | ·
